Screens deposited in PubChem by National Center for Advancing Translational Sciences (NCATS).
RECQ1 inh-1: RECQ1 (human) helicase inhibition; RECQ1 DNA unwinding, red fluorescence kinetic read; Potency, µM (titrated, usually from 57.3 µM), for the others: at the highest dose activity, negative = inhibition, usual class: inhibitors; hit rate 0.54% among 240,000; AID 2549;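 also: plate controls were vehicle for no effect and no enzyme for full effect; nearly all actives have a fitted effect of over 30% in size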
Target sequence (P46063 whole entry, looked up): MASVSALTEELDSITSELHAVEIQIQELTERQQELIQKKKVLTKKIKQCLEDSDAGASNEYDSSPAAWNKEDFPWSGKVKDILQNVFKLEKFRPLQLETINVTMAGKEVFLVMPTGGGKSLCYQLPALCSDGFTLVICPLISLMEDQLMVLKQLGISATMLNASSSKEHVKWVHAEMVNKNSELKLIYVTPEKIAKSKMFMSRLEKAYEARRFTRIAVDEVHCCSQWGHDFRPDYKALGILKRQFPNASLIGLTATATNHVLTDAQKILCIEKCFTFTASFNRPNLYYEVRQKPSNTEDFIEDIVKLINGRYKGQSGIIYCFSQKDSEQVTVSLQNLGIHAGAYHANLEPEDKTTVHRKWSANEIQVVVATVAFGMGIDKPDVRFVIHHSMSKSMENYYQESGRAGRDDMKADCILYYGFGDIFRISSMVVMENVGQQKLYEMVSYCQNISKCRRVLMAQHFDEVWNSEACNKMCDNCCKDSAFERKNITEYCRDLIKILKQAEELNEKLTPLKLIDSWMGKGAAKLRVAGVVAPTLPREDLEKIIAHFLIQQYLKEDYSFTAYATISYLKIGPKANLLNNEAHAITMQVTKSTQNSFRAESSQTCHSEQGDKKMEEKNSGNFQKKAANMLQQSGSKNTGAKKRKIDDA
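RECQ1T1 50 nM; forked duplex (20 bp + 30-nt ss tails) 200 nM, ATP 2 mM final; pH 8.0, 2 mM MgCl2, 2.5 ug/ml poly(dI-dC); 15 min compound preincubation; discontinuous kinetic read over 2 h at RT.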
WRN helicase inh: blocks human WRN helicase | Q14191 | WRN helicase unwinding, fluorescent forked duplex, kinetic | Potency, µM (highest dose often 114 µM), without a hit: top-dose activity change, negative = inhibition, hits mostly inhibitors | hit rate 0.46% among 360,000 | AID 651768; also: nearly all actives have a fitted effect of over 55% in size
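Primary qHTS, 1536-well format. 20 nM WRN + compound, 15 min RT; start with 100 nM forked fluorophore/quencher duplex, 2 mM ATP (final); kinetic read ex 525/em 598 nm.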
BLM inh-1: blocks DNA unwinding by human BLM helicase; P54132; recombinant BLM DNA unwinding, fluorescence dequenching; Potency, µM (top dose mostly 56.1 µM), for the others: at the highest dose activity change, negative = inhibition, usual class: inhibitors; hit rate 0.2% among 350,000; AID 2528;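 also: plate controls were vehicle for no effect and no enzyme for full effect; nearly all actives have a fitted effect of over 35% in size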
L3MBTL1 block: inhibitors of human L3MBTL1; Potency, µM (doses to about 57.1 µM), without a hit: top-dose activity, negative = inhibition, hits mostly inhibitors; AlphaScreen L3MBTL1–H3K9me1 peptide binding; Q9Y468; hit rate 0.66% among 230,000; also: nearly all actives have a fitted effect of over 60% in size
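Read-out is AlphaScreen signal from streptavidin donor and nickel chelate acceptor beads (10 ug/mL final each) bridging L3MBTL1 (50 nM) and biotinylated K9-monomethylated H3(1-15) peptide (75 nM), after 30 min compound exposure at room temperature.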
APEX1 inh: inhibitors of human APE1 endonuclease; P27695; recombinant APE1, TAMRA/BHQ-2 abasic DNA cleavage fluorescence; Potency, µM (doses to about 65.8 µM), for inactives: at the highest dose activity change, negative = inhibition, hits mostly inhibitors; hit rate 0.35% among 350,000;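 also: plate controls were vehicle for no effect and reference inhibitor for full effect; nearly all actives have a fitted effect of over 55% in size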
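Endonuclease cleavage of a quenched abasic-site DNA duplex (50 nM) by APE1 (0.75 nM) was tracked by TAMRA dequenching. Compounds were preincubated with enzyme 15 min at room temperature; data normalized to buffer-only and DMSO wells plus NSC13755 control.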
FEN1 inh: blocks human flap endonuclease 1 | P39748 | Recombinant FEN1 flap cleavage, fluorescence, 15 min | Potency, µM (titrated, usually from 114 µM), without a hit: top-dose activity change, negative = inhibition, hits mostly inhibitors | hit rate 0.35% among 390,000; also: nearly all actives have a fitted effect of over 65% in size
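FEN1 at 10 nM preincubated with compounds 15 min at room temperature, then flap DNA substrate added at 50 nM final. Signal read at 0 and 15 min; concentration-response fitted with four-parameter Hill equation.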
BLM inh-2: confirmation of inhibitors of human Bloom syndrome helicase BLM; shares compounds with BLM inh-1; BLM DNA unwinding, fluorescence quenching, biochemical; Potency, µM, for the others: max response, negative = inhibition, actives largely listed as inhibitors; hit rate 40% among 220; AID 2585;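 also: strand separation dequenches TAMRA so unwinding raises red fluorescence; series mostly up to about 69 µM; nearly all actives have a fitted effect of over 45% in size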
RECQ1 inh-2: RECQ1 helicase inhibition confirmed, round 2 | shares compounds with RECQ1 inh-1 | recombinant RECQ1 DNA unwinding, red fluorescence | Potency, µM (series often up to 119 µM), for inactives: at the top dose activity, negative = inhibition, usual class: inhibitors | hit rate 15% among 1,100 | AID 504841; also: nearly all actives have a fitted effect of over 50% in size
Numbers without * were called inactive; i = inactive; ? = inconclusive; / = no result given; [ ] = dose if it differs, or a comment. Most compounds without a hit are left out; they make up all but 1% or so of the library. Calls follow the shape of the dose curve; as a rule, active = well fitted curve in the direction sought with a large enough effect; inconclusive = small, poorly fitted or top-dose-only effect, or another doubt; inactive = no such curve, though single readings can be large; an effect the other way counts as inactive or inconclusive. Unless noted, % is scaled to controls: 0 for no effect and ±100 for the full control effect; potency is read from the fitted curve at half-maximal effect.

SMILES	RECQ1 inh-1	WRN helicase inh	BLM inh-1	L3MBTL1 block	APEX1 inh	FEN1 inh	BLM inh-2	others
Cc1ccccc1Nc1cc2ccccc2c(=O)[nH]1	-3%	?	28µM*	-14%	-8%	-1%	?
N#Cc1c2nc3ccccc3nc2n2cc(NC(=O)c3ccc(F)cc3)ccc12	-6%	20µM*	13µM*	-45%	4%	?	7.3µM*
O=C(CSc1ccc(-c2ccco2)nn1)c1ccccc1	-5%	?	25µM*	?	0%	1%	-6%
CCOC(=O)/C=C1\CC(C(=O)OCC)Oc2c(OC)cccc21 (stereo not given)	-7%[81.1 µM]	-9%	2%[75.6 µM]	7%	-6%	-10%	6%
CC(C)C(C(=O)O)N1C(=O)/C(=C/c2ccc(Br)cc2)SC1=S (stereo not given)	-16%	/	-20%	/	-4%	/	/
Cc1cc(=O)[nH]c2c(N=Nc3ccc(O)cc3)c(N)nn12	i	?	16µM*	1%	?	-32%	?
CC(C)(C)n1ncc2c(=O)n(Cc3ccccc3C#N)cnc21	/	/	/	/	0%	5%	/
Cc1c(O)c2ccccc2oc1=O	i	3%	-1%	/	12%	-5%	/
COc1ccccc1CNc1nc(-c2ccc(N(C)C)cc2)nc2ccccc12	?	/	14µM*	/	-2%	/	23µM*	RECQ1 inh-2=-2%
Cc1cc(C(=O)CSc2nnc(-c3ccccc3)n2-c2ccccc2)c(C)n1-c1ncn[nH]1	35µM*	?	-11%	-5%	1%	-33%	/	RECQ1 inh-2=?
S=C(Nc1ccc2nsnc2c1)N1CCCC1	?	-25%	7.9µM*	25%	?	7%	?	RECQ1 inh-2=12%
CCCN1C(=O)/C(=C/c2ccc(C)o2)SC1=Nc1ccc(OC)cc1	?	-12%	-6%	-15%	-6%	-3%	/	RECQ1 inh-2=-26%
Cc1cccc(N2CCC(N3CCN(C4CCCCC4)C(CCO)C3)CC2)c1C (stereo not given)	?	0%	14µM*	16µM*	22µM*	13%	7%	RECQ1 inh-2=-13%
COC(=O)c1ccc(COc2ccc(/C=C(\C#N)c3nc4ccccc4[nH]3)cc2OC)o1	?	?	14µM*	4%	-6%	-11%	?	RECQ1 inh-2=79µM*
Cc1ccc(NC(=S)NC(=O)/C=C/c2ccco2)c(O)c1	?	-19%	-14%	-10%	?	-13%	/	RECQ1 inh-2=-23%
Oc1ccc(NCc2cccc(OCc3ccc(F)cc3)c2)cc1	?	8%	14µM*	?	5%	?	?	RECQ1 inh-2=-18%
CCC(C(=O)NCc1ccccc1)n1c(CSCCOc2ccccc2)nc2ccccc21 (stereo not given)	/	-4%	/	/	/	/	/
ClCC1CSC(=NC23CC4CC(CC(C4)C2)C3)O1 (stereo not given)	12%	-12%	-5%	-13%	2%	10%	/
CC(OC(=O)c1ccccn1)C(=O)Nc1ccc2c(c1)OCCO2 (stereo not given)	/	4%	/	-8%	28%	-9%	/
N#Cc1c(-c2ccc([N+](=O)[O-])cc2)no[n+]1[O-]	/	/	/	/	7%	/	/
CC1CCCCN1C(=O)c1cnn2c1NC(=C1CC1)C=C2C(F)F (stereo not given)	/	/	/	/	/	-15%	/
O=c1[nH]c(Nc2ccc(F)cc2)cc2ccccc12	?	-11%	32µM*	/	7%	3%	?	RECQ1 inh-2=-30%
COc1ccc(C(=O)Nc2nnc(SCc3cc(=O)c4cc(C)cc(C)c4[nH]3)s2)cc1	/	/	20µM*	/	/	14%	18µM*
